The campaign covered roughly 2,300 compounds. About 330 (14%) showed activity. These entries were drawn from the full list. Unmarked numbers belong to inactive results.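 Rule for the calls: active = median modified Z-score above 1.96; inactive = 1.96 or below.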
tested on: HepG2 Srxn1-GFP reporter cells (+30 nM CDDO-Me); experiment: Srxn1-GFP intensity median modified Z-score relative to plate median; higher = stronger NRF2 / oxidative stress reporter activation, active = hit call of the paper; settings: 10 µM; exposure time: 24h
Outline: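 The modified Z-score of GFP intensity was computed per plate, and the median over replicates is reported. HepG2 Srxn1-GFP BAC reporter cells in three replicate plates were treated for 24 h with compound at 10 μM plus an NRF2 activator at 30 nM (≤0.1% DMSO). Per-cell cytoplasmic GFP came from confocal images, excluding those with under 100 cells, and scaling used 1.4826 × median absolute deviation.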

| SMILES | Srxn1-GFP intensity median modified Z-score |
| --- | --- |
| NC(=O)c1ccc([N+](=O)[O-])cc1Cl [euspeclibcmpd514] | -0.559 |
| OCc1cc(O)c2c(O)c3c(O)cccc3c([C@@H]3O[C@H](CO)[C@@H](O)[C@H](O)[C@H]3O)c2c1 [euspeclibcmpd1140] | -0.523 |
| CN(C)CC(=O)OCC(=O)C(O)C(O)C(O)C(O)O (configuration not stated) [euspeclibcmpd2264] | -0.422 |
| CCCCNc1ccc(C(=O)OCCOCCOCCOCCOCCOCCOCCOCCOCCOC)cc1 [euspeclibcmpd1214] | 5.26 (active) |
| O=C1/C(=C/c2cccs2)CSC/C1=C/c1cccs1 | 13.2 (active) |
| CCN(CC)CCNC(=O)c1ccc(I)cc1 | 0.454 |
| COC(=O)C(NC(=O)CCCCn1cnc2c(N)ncnc21)C(C)C (configuration not stated) | 1.19 |
| CC[C@@H]1OC(=O)C[C@@H](O)[C@H](C)[C@@H](O[C@@H]2O[C@H](C)[C@@H](O)[C@H](N(C)C)[C@H]2O)[C@@H](CCN2C[C@H](C)C[C@H](C)C2)CC(C)C(=O)/C=C/C(C)=C\C1CO[C@@H]1O[C@H](C)[C@@H](O)[C@@H](OC)[C@H]1OC (stereo partly drawn) [euspeclibcmpd704] | 0.22 |
| OC[C@@H](O)[C@@H](O)[C@H](O)[C@@H](O)CO [euspeclibcmpd2147] | -0.0321 |
| Cc1nc(=N)c(C[n+]2csc(CCO)c2C)c[nH]1 [euspeclibcmpd454] | -0.15 |
| O=C1OC(c2ccc(O)cc2)(c2ccc(O)cc2)c2ccccc21 [euspeclibcmpd234] | 1.62 |
| Cc1cc(O)c(C=O)c2c1C(=O)Oc1c(C)c(O)c3c(O)oc(O)c3c1O2 [euspeclibcmpd2409] | 0.591 |
| COc1cc2c(cc1OC)C1C(=O)c3ccc4c(c3O[C@@H]1CO2)C=CC(C)(C)O4 (some centres not stated) [euspeclibcmpd1734] | 12.7 (active) |
| Cc1cc(O)c2c(O)c3c(O)cccc3cc2c1 [euspeclibcmpd2068] | 2.58 (active) |
| O=S(=O)(c1ccc(Cl)nc1)N(CC1CCCO1)C1CCSC1 (configuration not stated) | 1.21 |
| Cc1onc(-c2ccccc2Cl)c1C(=O)NC1C(=O)N2C1SC(C)(C)C2C(=O)O (configuration not stated) [euspeclibcmpd2381] | -0.0695 |
| CCC(C)[C@H]1O[C@]2(C=C[C@@H]1C)C[C@@H]1C[C@@H](C/C=C(\C)[C@@H](OC3C[C@H](OC)C(O[C@H]4C[C@H](OC)[C@@H](O)[C@H](C)O4)[C@H](C)O3)[C@@H](C)/C=C/C=C3\CO[C@@H]4[C@H](OC)C(C)=CC(C(=O)O1)[C@]34O)O2 (some centres not stated) [euspeclibcmpd1403] | 5.69 (active) |
| Nc1ccc(S(=O)(=O)N=c2nccc[nH]2)cc1 [euspeclibcmpd274] | -0.479 |
| CN(N=O)C(=O)N[C@@H]1[C@@H](O)[C@H](O)[C@@H](CO)O[C@@H]1O [euspeclibcmpd271] | 0.0066 |

| SMILES | Srxn1-GFP intensity median modified Z-score |
| --- | --- |
| OCCN1CCN(CCCN2c3ccccc3Sc3ccc(Cl)cc32)CC1 [euspeclibcmpd640] | -1.43 |
| CC(C)=CC1C(C(=O)O)C1(C)C (configuration not stated) [euspeclibcmpd2019] | 0.889 |
| O=C(NCCC(=O)N1CCN(Cc2ccc3c(c2)OCO3)CC1)c1ccc(Cl)cc1 | 1.31 |
| CC1/C=C/C=C/C=C/C=C/C=C/C=C/C=C/C(OC2O[C@H](C)[C@@H](O)[C@H](N)[C@@H]2O)CC(O)C(C(=O)O)C(O)CC(=O)CC(O)CC(O)CC(O)CC(=O)CCCC(=O)CC(=O)OC1C(C)CC(C)C(O)CC(=O)c1ccc(N)cc1 (some centres not stated) [euspeclibcmpd648] | 1.22 |
| COc1ccc(-c2cc(=O)c3cc(OC)ccc3o2)cc1 [euspeclibcmpd2272] | -0.0301 |
| COc1ccc2c(c1)OCc1c-2oc2cc(OC)ccc12 [euspeclibcmpd1708] | 13.6 (active) |
| CN(C)[C@@H]1C(O)=C(C(N)=O)C(=O)[C@@]2(O)C(O)c3c(c(O)c4c(Cl)ccc(O)c4c3O)C[C@@H]12 (some centres not stated) [euspeclibcmpd85] | -0.132 |
| CC(C)c1nc(CN(C)C(=O)NC(C(=O)N[C@@H](Cc2ccccc2)C[C@H](O)[C@H](Cc2ccccc2)NC(=O)OCc2cncs2)C(C)C)cs1 (some centres not stated) [euspeclibcmpd486] | 0.333 |
| Cn1nnnc1SC=C1CSC2C(NC(=O)C(OC=O)c3ccccc3)C(=O)N2C1C(=O)O (configuration not stated) [euspeclibcmpd2340] | 0.482 |
| CCN(CC)CCc1nc(-c2ccccc2)no1 [euspeclibcmpd2430] | 10.5 (active) |
| CC1=C2CC(=O)C=C[C@]2(C)C2C(C1)C1CC[C@](O)(C(=O)COC(=O)CCC(=O)O)[C@@]1(C)C[C@@H]2O (some centres not stated) [euspeclibcmpd2224] | -0.845 |
| CCCOc1cc(N)ccc1C(=O)OCCN(CC)CC [euspeclibcmpd379] | 0.431 |
| O=c1c2c3c(sc2nc(SCc2ccc(Cl)c(Cl)c2)n1-c1ccccc1)CCCC3 | 1.55 |
| C=C1C[C@]23C[C@@]1(O)CC[C@H]2[C@@]12C=C[C@H](O)[C@@](C)(C(=O)O1)[C@H]2C3C(=O)O (some centres not stated) [euspeclibcmpd1408] | 0.616 |
| CC1(C)C(C(=O)O)N2C(=O)C[C@H]2S1(=O)=O (some centres not stated) [euspeclibcmpd473] | -0.4 |
| COCCOC(=O)C1=C(C)N=C(C)C(C(=O)OC(C)C)C1c1cccc([N+](=O)[O-])c1 (configuration not stated) [euspeclibcmpd585] | 0.492 |
| CC(C)C1CCC(C(=O)NC(Cc2ccccc2)C(=O)O)CC1 (configuration not stated) [euspeclibcmpd675] | -0.338 |
| CN(C)c1ccc(C(=C2C=CC(=[N+](C)C)C=C2)c2ccc(N(C)C)cc2)cc1 [euspeclibcmpd139] | 8.6 (active) |
